Screening results (PubChem BioAssay)
rCAG binder: molecules binding r(CAG) RNA repeats. r(CAG) RNA repeat, TO-PRO-1 dye displacement fluorescence. inhibition, % at 3 µM. 1.3% of 370,000 active;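 active = inhibition above the plate cutoff, the mean of all test compounds on that plate plus 3 SD, cut at about 35% in these data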;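 also: 0% = DMSO alone and 100% = 100 µM mitoxantrone as full dye displacement; higher means more dye released from RNA so lower well fluorescence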
GRIN3A LBD mod: modulators (binders) of human NR3A ligand-binding domain; Tm shift relative to glycine control, % at 25 µM; NR3A LBD differential scanning fluorimetry, Tm shift; 0% = protein alone, 100% = glycine-bound protein; 2.5% of 340,000 active;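 active = melting temperature shift of at least 10% of the positive control shift, at one fixed dose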
MPTP inh: permeability transition pore inhibition; 1.4% of 360,000 active; inhibition, % at 10 µM; isolated mouse mitochondria, Ca2+ swelling absorbance, 30 min; AID 602449;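 active = inhibition of 50% or more, scaled per plate between neutral and stimulator controls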;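 also: 0% = DMSO wells given calcium and 100% = 1 mM EGTA wells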
Myeloid diff MLP: compounds promoting myeloid differentiation. calls only at 10 µM. ER-HoxA9 myeloid progenitors, lysozyme-GFP differentiation, flow cytometry. 1% of 360,000 active;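 active = normalized GFP-positive differentiation at or above the plate's own cutoff, the solvent-only control mean plus 3 SD; inconclusive = no clear call, values can overlap the other calls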;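 also: cells exposed to compound for four days before flow analysis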
FAS TE block: blocks the thioesterase domain of human fatty acid synthase; recombinant FAS-TE, OMFH fluorogenic substrate, fluorescence endpoint; 0.67% of 360,000 active; AID 602261; inhibition, % at 15 µM;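 active = compounds whose normalised, plate-corrected inhibition of enzyme fluorescence in the single-dose primary screen is 50% or more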;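 also: 0% = DMSO with enzyme and 100% = substrate without enzyme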
Target sequence (P49327 whole entry, looked up, the tested form may be a part): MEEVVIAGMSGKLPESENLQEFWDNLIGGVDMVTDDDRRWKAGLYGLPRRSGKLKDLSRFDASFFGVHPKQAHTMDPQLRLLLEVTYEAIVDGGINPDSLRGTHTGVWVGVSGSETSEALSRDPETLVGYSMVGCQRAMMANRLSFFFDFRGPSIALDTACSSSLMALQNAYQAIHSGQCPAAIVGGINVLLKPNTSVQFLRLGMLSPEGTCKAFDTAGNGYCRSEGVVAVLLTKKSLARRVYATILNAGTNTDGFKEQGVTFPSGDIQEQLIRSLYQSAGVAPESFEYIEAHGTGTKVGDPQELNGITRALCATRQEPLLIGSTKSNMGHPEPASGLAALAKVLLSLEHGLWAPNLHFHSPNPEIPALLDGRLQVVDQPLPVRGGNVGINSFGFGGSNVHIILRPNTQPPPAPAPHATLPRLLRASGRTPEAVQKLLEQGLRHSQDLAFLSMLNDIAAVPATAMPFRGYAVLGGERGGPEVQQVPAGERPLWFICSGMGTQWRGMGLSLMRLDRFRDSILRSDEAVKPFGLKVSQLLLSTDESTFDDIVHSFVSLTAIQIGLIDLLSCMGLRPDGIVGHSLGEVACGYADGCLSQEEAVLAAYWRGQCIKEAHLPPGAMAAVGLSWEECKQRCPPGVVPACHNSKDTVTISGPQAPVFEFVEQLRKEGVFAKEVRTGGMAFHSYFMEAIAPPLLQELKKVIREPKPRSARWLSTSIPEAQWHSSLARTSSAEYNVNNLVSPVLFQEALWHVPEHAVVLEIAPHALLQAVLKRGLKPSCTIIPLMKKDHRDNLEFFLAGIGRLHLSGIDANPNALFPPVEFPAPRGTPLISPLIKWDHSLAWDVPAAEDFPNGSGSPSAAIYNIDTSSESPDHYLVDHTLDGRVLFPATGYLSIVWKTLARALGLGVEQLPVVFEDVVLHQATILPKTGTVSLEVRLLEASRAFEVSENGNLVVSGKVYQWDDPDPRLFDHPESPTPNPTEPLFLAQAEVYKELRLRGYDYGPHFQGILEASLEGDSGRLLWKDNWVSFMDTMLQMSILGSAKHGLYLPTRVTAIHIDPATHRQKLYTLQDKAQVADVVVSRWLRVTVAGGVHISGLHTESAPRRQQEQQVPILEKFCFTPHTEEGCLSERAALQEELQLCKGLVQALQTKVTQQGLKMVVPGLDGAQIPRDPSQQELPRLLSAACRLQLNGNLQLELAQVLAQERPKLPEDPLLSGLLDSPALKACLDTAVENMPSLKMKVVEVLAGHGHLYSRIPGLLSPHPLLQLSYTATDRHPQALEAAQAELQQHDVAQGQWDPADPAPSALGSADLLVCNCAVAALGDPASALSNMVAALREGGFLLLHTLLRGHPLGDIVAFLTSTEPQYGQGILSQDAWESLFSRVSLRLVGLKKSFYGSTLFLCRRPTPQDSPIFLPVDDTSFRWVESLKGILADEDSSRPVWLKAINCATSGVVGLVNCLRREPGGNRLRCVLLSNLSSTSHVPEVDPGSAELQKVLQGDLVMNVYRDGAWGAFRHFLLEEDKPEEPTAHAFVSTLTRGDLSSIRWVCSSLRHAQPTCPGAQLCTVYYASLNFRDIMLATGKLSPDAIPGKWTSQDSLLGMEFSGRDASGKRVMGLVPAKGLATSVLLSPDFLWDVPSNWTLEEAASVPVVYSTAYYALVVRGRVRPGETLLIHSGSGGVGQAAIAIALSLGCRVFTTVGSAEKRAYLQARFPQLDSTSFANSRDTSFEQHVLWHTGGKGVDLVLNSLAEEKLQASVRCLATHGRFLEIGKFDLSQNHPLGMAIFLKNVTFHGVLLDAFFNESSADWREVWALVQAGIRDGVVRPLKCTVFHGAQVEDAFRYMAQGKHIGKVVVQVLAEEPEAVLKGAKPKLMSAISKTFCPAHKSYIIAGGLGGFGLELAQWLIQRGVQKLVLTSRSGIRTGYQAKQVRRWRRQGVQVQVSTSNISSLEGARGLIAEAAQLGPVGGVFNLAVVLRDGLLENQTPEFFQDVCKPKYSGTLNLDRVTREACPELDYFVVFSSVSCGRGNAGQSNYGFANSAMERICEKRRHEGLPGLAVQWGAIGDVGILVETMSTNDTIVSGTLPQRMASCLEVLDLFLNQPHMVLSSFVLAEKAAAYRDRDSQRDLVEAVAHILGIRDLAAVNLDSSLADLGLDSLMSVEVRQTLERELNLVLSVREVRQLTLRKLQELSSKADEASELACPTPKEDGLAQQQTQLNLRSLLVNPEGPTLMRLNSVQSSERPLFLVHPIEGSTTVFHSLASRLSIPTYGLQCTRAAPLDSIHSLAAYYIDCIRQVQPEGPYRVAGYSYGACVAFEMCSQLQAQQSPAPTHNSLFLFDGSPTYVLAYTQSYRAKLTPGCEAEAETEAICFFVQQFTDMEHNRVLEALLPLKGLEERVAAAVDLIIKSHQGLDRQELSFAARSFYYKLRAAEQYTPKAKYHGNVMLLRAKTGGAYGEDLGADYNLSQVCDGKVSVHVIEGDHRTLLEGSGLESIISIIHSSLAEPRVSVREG
FAS-TE conf: confirmation of human fatty acid synthase thioesterase inhibitors; inhibition, % at 15 µM; 45% of 2,300 active; shares compounds with FAS TE block; recombinant FAS-TE, OMFH fluorogenic substrate, fluorescence;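 active = compounds inhibiting the enzyme by at least 50% at 15 µM in any one of the replicates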;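 also: 0% = enzyme with DMSO only and 100% = wells lacking enzyme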
* = called active by the depositor. In the library only some 5.7% were active in any assay of this set; here they are far more common.

`COc1ccc(C2C(C(=O)N3CCOCC3)CC(=O)N2c2ccc(OC)cc2)cc1` (stereo not drawn) gave rCAG binder 3.
For Cc1ccc(CNC(=O)C(C(=O)NCc2ccc(C)o2)c2ncc(C(F)(F)F)cc2Cl)o1 the results were rCAG binder -6, GRIN3A LBD mod -5, MPTP inh -1, Myeloid diff MLP inactive, FAS TE block 62* and FAS-TE conf 7.
COc1ccc(C2CC(c3cccs3)=NN2C(=O)CSc2nc(=O)n3ccc(C)cc3n2)cc1 (stereo not drawn) was read as rCAG binder 5, GRIN3A LBD mod 2, MPTP inh -2, Myeloid diff MLP inactive, FAS TE block 57* and FAS-TE conf 57*.
Screening CCn1c(=O)c([N+](=O)[O-])c(N2CCN(Cc3ccc4c(c3)OCO4)CC2)c2ccccc21 returned rCAG binder -1, GRIN3A LBD mod 0, MPTP inh 6, Myeloid diff MLP inactive, FAS TE block 88* and FAS-TE conf 81*.
Screening CCOc1ccc(OCC(=O)Nc2ccc(S(=O)(=O)Nc3cc(C)nc(C)n3)cc2)cc1 returned rCAG binder 17, GRIN3A LBD mod -1, MPTP inh 3, Myeloid diff MLP inactive and FAS TE block -3.
Screening CCc1ccc(C(=O)Nc2cccc(-c3nn[nH]n3)c2)s1 returned rCAG binder 15, GRIN3A LBD mod -1, MPTP inh -1, Myeloid diff MLP inactive and FAS TE block -3.
Screening CC1(C(=O)NS(=O)(=O)c2ccccc2)CCN1C(=O)CCc1ccc(Cl)cc1Cl (stereo not drawn) returned rCAG binder 27, MPTP inh -2, Myeloid diff MLP inactive and FAS TE block -5.
`COC(=O)[C@]12C[C@H](CC(=O)NCc3ccc(C)o3)C(=O)N(Cc3ccccc3)C1=C[C@H](C(C)(C)C)O[C@@H]2C` gave rCAG binder 4.
`CCc1ccc(C(=O)COC(=O)c2cc([N+](=O)[O-])ccc2NCCO)cc1` gave rCAG binder 13, GRIN3A LBD mod 3, MPTP inh -1, Myeloid diff MLP inactive, FAS TE block 84* and FAS-TE conf 73*.
`COc1ccc([N+](=O)[O-])cc1NC(=O)C(C)OC(=O)c1ccccc1C(=O)c1ccc(Cl)cc1` (stereo not drawn) gave rCAG binder 9, GRIN3A LBD mod -8, MPTP inh 22, Myeloid diff MLP inactive, FAS TE block 58* and FAS-TE conf 31.
`COC(=O)C[C@H]1C=C[C@H](NC(=O)Nc2ccccc2F)[C@@H](CO)O1` gave rCAG binder 3, MPTP inh 0 and Myeloid diff MLP inactive.
CCCCNC(=S)N(C)/N=C/c1ccc2c(c1)OCO2 was read as rCAG binder -1, GRIN3A LBD mod -1, MPTP inh 0, Myeloid diff MLP inactive, FAS TE block 53* and FAS-TE conf 43.
Screening CC(=O)CC[C@@H]1CC[C@]2(CCCN(S(=O)(=O)c3ccccc3)C2)O1 returned rCAG binder 0.
Screening Cc1c(C(=O)Nc2ccc(Cl)cc2)c2ccccn2c1C(=O)c1ccc([N+](=O)[O-])cc1 returned rCAG binder 2, GRIN3A LBD mod -4, MPTP inh 15, Myeloid diff MLP inactive, FAS TE block 71* and FAS-TE conf 14.
`COC(=O)c1ccc(COC(=O)CNC(=O)CNC(=O)c2ccc(OC)cc2)cc1` gave rCAG binder -6, GRIN3A LBD mod 0, MPTP inh 2, Myeloid diff MLP inactive and FAS TE block -10.
`Cc1ccc2c(CC(=O)NC3CCCc4ccccc43)coc2c1` (stereo not drawn) gave rCAG binder 2, GRIN3A LBD mod -1, MPTP inh 0, Myeloid diff MLP inactive and FAS TE block 18.
Screening CN1c2ccccc2C(C)(C)C12CC(c1ccc(S(=O)(=O)N3CCCCC3)cc1)=NO2 (stereo not drawn) returned rCAG binder -1, GRIN3A LBD mod -1, MPTP inh 4, Myeloid diff MLP inactive, FAS TE block 75* and FAS-TE conf 23.
For Cc1ccc(N2C(=O)C3CC(c4ccccc4)=C4C5C=CC(C6C(=O)N(c7ccc(C)cc7C)C(=O)C56)C4C3C2=O)c(C)c1 (stereo not drawn) the results were GRIN3A LBD mod -5, MPTP inh 1, Myeloid diff MLP inactive, FAS TE block 100* and FAS-TE conf 44*.
N#CC1CCN(C(=O)c2ccc3c(Cl)c4c(nc3c2)CCCC4)CC1 was read as rCAG binder -7, GRIN3A LBD mod 2, MPTP inh 0, Myeloid diff MLP inactive, FAS TE block 78* and FAS-TE conf 86*.
For Cc1nn(-c2ccccc2)c(N2CCCC2)c1/C=N/NC(=O)c1cc(-c2cccs2)nc2ccccc12 the results were rCAG binder 18, GRIN3A LBD mod 1, MPTP inh -1, Myeloid diff MLP inactive, FAS TE block 80* and FAS-TE conf 13.
`COc1ccc(C(C(=O)N(C)C2CCCC2)N(Cc2ccc(F)cc2)C(=O)c2ncn[nH]2)cc1OC` (stereo not drawn) gave rCAG binder 4.
For N#C/C(=C/c1ccc2c(c1)OCO2)C(=O)NCCc1c[nH]c2ccccc12 the results were GRIN3A LBD mod 9, MPTP inh 0, Myeloid diff MLP inactive, FAS TE block 52* and FAS-TE conf 34.
Screening CCOC(=O)c1c(NC(C)=O)sc2c(O)cccc12 returned rCAG binder 12, GRIN3A LBD mod 2, MPTP inh 8, Myeloid diff MLP inactive and FAS TE block -3.
For COC(=O)c1ccc(COc2cc([N+](=O)[O-])cc3cccnc23)o1 the results were rCAG binder 3, GRIN3A LBD mod -8, MPTP inh -2, Myeloid diff MLP inactive, FAS TE block 55* and FAS-TE conf 57*.
C[C@]12C(=O)N(c3cccc(F)c3)C(=O)N1[C@H]1c3ccccc3OC[C@@H]1[C@H]2c1ccccc1 was read as rCAG binder 2, GRIN3A LBD mod -1, MPTP inh -1, Myeloid diff MLP inactive, FAS TE block 68* and FAS-TE conf 39.
COc1ccc(Cl)cc1C(=O)NC(=S)Nc1nc(C)cc(C)n1 was read as rCAG binder -1, GRIN3A LBD mod -1, MPTP inh 1, Myeloid diff MLP inactive and FAS TE block 4.
O=C(COC(=O)c1ccccc1OCc1ccc(Cl)cc1)NCC1CCCO1 (stereo not drawn) was read as rCAG binder -2, GRIN3A LBD mod 2, MPTP inh -1, Myeloid diff MLP inactive and FAS TE block 14.
